Measured values taken from PubChem BioAssay AID651640 (Broad Institute, 2012).
In all, about 350,000 compounds went through this assay and about 6,000 (1.7%) were called active. Another 5% or so got no clear call; they are omitted. This excerpt belongs to a sample that is enriched for actives. Values without a mark were called inactive. Cut-off read from the data, not from the text of the source: active = CPE inhibition above about 20% (passing the limit was not always enough); inconclusive = no clear call, values can overlap the other calls; tested in BHK-21 cells.

Assay: protection of cells from dengue 2 killing – plate reader, single concentration, primary screen (AID 651640);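 note: 0% = median of neutral control wells and 100% = median of positive control wells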
Conditions: DENV2-infected cells, cytopathic effect rescue, at 9.99 µM, stronger effect = higher value

| Compound | CPE inhibition |
| --- | --- |
| COCC(=O)N(C)C[C@@H]1Oc2ncc(-c3ccccc3OC)cc2C(=O)N([C@@H](C)CO)C[C@@H]1C | 0.798% |
| COCC(=O)Nc1ccc2c(c1)[C@@H]1C[C@@H](CC(=O)N3CCN(C)CC3)O[C@H](CO)[C@@H]1O2 | 2.6% |
| CO[C@H]1CN(C)C(=O)c2ccc(NC(=O)C3CC3)cc2OC[C@H](C)N(Cc2ccncc2)C[C@@H]1C | -0.282% |
| C[C@H](CO)N1C[C@H](C)[C@H](CN(C)C(=O)Nc2cccc(Cl)c2Cl)OCc2ccccc2-c2ccccc2C1=O | -3.92% |
| Cc1noc(C)c1S(=O)(=O)Nc1ccc2c(c1)C(=O)N([C@@H](C)CO)C[C@@H](C)[C@H](CN(C)Cc1ccc(-c3ccccc3)cc1)O2 | 35.7% (active) |
| O=C(Cc1ccncc1)N[C@@H]1CC[C@H](CCn2cc(-c3ccccc3F)nn2)O[C@H]1CO | 2.31% |
| Cc1noc(C)c1NC(=O)Nc1ccc2c(c1)C(=O)N([C@H](C)CO)C[C@@H](C)[C@@H](CN(C)Cc1ccncc1)OCCCC[C@H](C)O2 | 1.93% |
| CC(C)NC(=O)N[C@H]1CC[C@H](CC(=O)NC2Cc3ccccc3C2)O[C@H]1CO | -2.08% |
| C[C@@H]1CCCCO[C@H](CN(C)C(=O)Nc2ccc(C(F)(F)F)cc2)[C@H](C)CN([C@H](C)CO)C(=O)c2cc(NC(=O)Nc3ccc(C(F)(F)F)cc3)ccc2O1 | 2.81% |
| C[C@@H]1CCCCO[C@@H](CN(C)C(=O)CCC(F)(F)F)[C@@H](C)CN([C@H](C)CO)C(=O)c2cc(NC(=O)CCC(F)(F)F)ccc2O1 | 4.89% |
| CCCN(C)C[C@@H]1Oc2ncc(-c3ccccc3F)cc2C(=O)N([C@@H](C)CO)C[C@@H]1C | 38.8% (active) |
| C[C@@H]1CN([C@H](C)CO)C(=O)Cc2cc(NC(=O)CCN3CCOCC3)ccc2O[C@H]1CN(C)CC1CC1 | -0.438% |
| C[C@@H]1CN([C@H](C)CO)C(=O)c2cccc(NS(=O)(=O)c3ccc(F)cc3)c2O[C@@H]1CN(C)C(=O)Nc1ccc(F)cc1 | 10.9% |
| Cc1ccccc1OCCC(=O)OCC(=O)NCCc1ccc(S(N)(=O)=O)cc1 | 47.5% (active) |
| O=C(C[C@H]1C[C@@H]2c3cc(NC(=O)CC4CC4)ccc3O[C@@H]2[C@@H](CO)O1)NCc1cc(F)ccc1F | -1.05% |
| C[C@@H]1CN([C@H](C)CO)C(=O)c2cc(NC(=O)NC3CCCCC3)ccc2O[C@H]1CN(C)S(C)(=O)=O | 2.68% |
| C[C@@H]1CCCCO[C@@H](CN(C)S(=O)(=O)c2cn(C)cn2)[C@H](C)CN([C@H](C)CO)C(=O)c2cc(NC(=O)NC3CCCCC3)ccc2O1 | 5.41% |

| Compound | CPE inhibition |
| --- | --- |
| C[C@H](O)C#Cc1cnc2c(c1)C(=O)N([C@H](C)CO)C[C@@H](C)[C@@H](CN(C)C(=O)Nc1ccc(C(F)(F)F)cc1)O2 | -2.9% |
| Cc1cccc(Oc2c([N+](=O)[O-])c(=O)n(C)c3ccccc23)c1 | -2.07% |
| O=C1CN(S(=O)(=O)c2ccccc2)C[C@H]2[C@H](c3ccc(C4=CCCC4)cc3)[C@@H](CO)N12 | -1.48% |
| COc1ccc2c3c(n(C)c2c1)[C@@H](CO)N(CC1CC1)CC31CN(C(=O)Nc2c(C)noc2C)C1 | 7.58% |
| C[C@H](CO)N1C[C@H](C)[C@@H](CN(C)C(=O)c2ccncc2)Oc2ncc(-c3ccncc3)cc2C1=O | 0.501% |
| CC(=O)N1[C@H](CO)[C@H](c2ccccc2)C12CN(C(=O)c1ccccn1)C2 | 3.27% |
| COC(=O)C[C@@H]1C[C@@H]2c3cc(NC(=O)NC4CCCC4)ccc3O[C@@H]2[C@@H](CO)O1 | -3.24% |
| COCCn1c(SCC(=O)Nc2ccccc2F)nc2c(c1=O)SCC2 | 69.8% (active) |
| O=C(C[C@H]1C[C@H]2c3cc(NC(=O)Nc4ccc(F)cc4)ccc3O[C@H]2[C@H](CO)O1)NCC1CC1 | -5.03% |
| C/C=C/c1ccc([C@@H]2[C@H](CO)N(CCC(F)(F)F)C23CN(C(=O)CC)C3)cc1 | 8.21% |
| C/C=C(\C)C(=O)NCCN1C2=NC[C@H](Cc3ccc(O)cc3)N2C[C@@H]1Cc1ccc(OC)cc1 | 77.3% (active) |
| CO[C@H]1CN(C)C(=O)c2ccc(NC(=O)c3nc4ccccc4s3)cc2OC[C@@H](C)N(Cc2cncnc2)C[C@H]1C | -2.74% |
| COc1ccc(S(=O)(=O)Nc2ccc3c(c2)CC(=O)N([C@H](C)CO)C[C@@H](C)[C@H](CN(C)S(=O)(=O)c2c(C)noc2C)O3)cc1 | -6.33% |
| CCOC(=O)[C@H]1[C@H]2COc3ccc(C)cc3[C@@H]2N2C(=O)CN(Cc3ccc(F)cc3)C(=O)[C@@]12C | -7.57% |
| N#C[C@H]1[C@H](c2ccccc2)[C@@H](CO)N1C(=O)c1cccnc1 | -0.249% |
| CCCNC(=O)Nc1ccc2c(c1)OC[C@H](C)N(Cc1ccccc1)C[C@H](C)[C@H](OC)CN(C)C2=O | 14.2% |
| C[C@H]1CN([C@@H](C)CO)C(=O)c2cc(/C=C/c3ccccc3)cnc2O[C@@H]1CN(C)C(=O)c1ccc(F)cc1 | -7.53% |
